From PubChem BioAssay
GLP-1R agonist: qHTS of GLP-1 Receptor Agonists; Potency, µM (titrated, usually from 45.6 µM), for the others: top-dose activation, most hits filed as activators; AID 624172, 2012; Glucagon-like peptide 1 receptor (Homo sapiens), P43220; 380,000 tested, 0.007% active; HEK293 GLP-1R CRE-luciferase, luminescence, 4-6 h; cells express a hypersensitive GLP-1R form; further: potency means the concentration at half of the fitted maximal effect; % of control where 0% means no effect
HEK293 tox: qHTS of GLP-1 Receptor Inverse Agonists: Cytotox Screen. HEK293 cAMP-luciferase reporter cells, luminescence, 24 h. Potency, µM (highest dose often 38.3 µM), without a hit: at the top dose activity change, negative = inhibition, actives largely listed as inhibitors. 410,000 tested, 0.13% active;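 further: loss of luciferase light is scored as toxicity; potency means the concentration at half of the fitted maximal effect; on the % scale 0 is the no-effect control and ±100 the full control effect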
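To flag toxic compounds, the library was rerun on cells for 24 hr at 37 deg C and 5% CO2. Viability-linked luminescence was captured 12 min after adding luciferase detection reagent.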
KCNH2 3.1 block: qHTS for Inhibitors of KCHN2 3.1: Mutant qHTS | U2OS KCNH2 3.1, thallium flux FluxOr; stronger effect = lower value | 340,000 tested, 0.95% active | activity change, % (tested at about 1.8 µM) | Potassium voltage-gated channel subfamily H member 2, brain isoform KCNH2 3.1 (human);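 active means maximum activity change below -70%; inconclusive means maximum activity change from -70% to -50%; inactive means maximum activity change above -50%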;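 further: thallium influx rate constant from kinetic fluorescence after stimulation buffer; on the % scale 0 is the no-effect control and ±100 the full control effect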
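Normalized rate constant (relative to positive and negative DMSO controls) derived from a 2 min kinetic fluorescence read after stimulation; U2OS cells expressing the 3.1 isoform via virus at 1.77 x 10^8 /mL.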
GLS inhibitor: qHTS for Inhibitors of Glutaminase (GLS). GLS enzymatic activity, qHTS titration. 410,000 tested, 0.21% active. Glutaminase kidney isoform, mitochondrial (Homo sapiens), O94925. AID 624170, 2012. Potency, µM (doses to about 45.5 µM), without a hit: at the highest dose activity change, negative = inhibition, usual class: inhibitors; further: potency means the concentration at half of the fitted maximal effect; on the % scale 0 is the no-effect control and ±100 the full control effect
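hKGA; 45 mM KH2PO4 pH 8.2 + 0.02% Tween-20; cpd via pin tool; 1 mM Gln soln; GluOx/HRP/Amplex Red; RT 30 min; fluor. t0 & final.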
GLP-1R inv ag: qHTS of GLP-1 Receptor Inverse Agonists (Inhibition Mode); Glucagon-like peptide 1 receptor (Homo sapiens), P43220; HEK293 GLP-1R CRE-luciferase, luminescence, 24 h; GLP-1R form is constitutively active; Potency, µM (doses to about 38.3 µM), for inactives: at the highest dose activity change, negative = inhibition, most hits filed as inhibitors; 410,000 tested, 1.6% active; AID 624417, 2012; further: potency means the concentration at half of the fitted maximal effect; on the % scale 0 is the no-effect control and ±100 the full control effect; nearly all actives have a fitted effect of over 55% in size
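Stable HEK293 clone (constitutively active GLP-1R + cAMP-response luciferase); 200 cells/uL plated, 12 h pre-culture, compound 24 hr, 37 deg C/5% CO2; detection reagent 12 min RT; luminescence.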
KCNH2 WT inh: qHTS for Inhibitors of KCHN2 3.1: Wildtype qHTS. Voltage-gated inwardly rectifying potassium channel KCNH2 (Homo sapiens), Q12809. U2OS, BacMam KCNH2, thallium flux FluxOr; stronger effect = lower value. activity change, % at 1.84 µM. 340,000 tested, 0.37% active. AID 720551, 2013;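 active means maximum activity change below -70%; inconclusive means maximum activity change between -70% and -50%; inactive means maximum activity change above -50%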; further: on the % scale 0 is the no-effect control and ±100 the full control effect
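U2OS cells transduced with wild-type KCNH2 virus are loaded with FluxOr dye for 45 min, and thallium flux is measured in kinetic reads before and after stimulation buffer. Rate constants are normalized to DMSO controls.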
The depositor's hits bear a star; u = inconclusive; x = no result shown. Shown are actives, neighbours in structure and some others; about 2.8% of the full set was active somewhere. Unless noted, the call rests on the fitted dose curve; in most records, active means well fitted curve in the direction sought with a large enough effect; inconclusive means small, poorly fitted or top-dose-only effect, or another doubt; inactive means no such curve, though single readings can be large; an effect the other way counts as inactive or inconclusive.

SMILES	GLP-1R agonist	HEK293 tox	KCNH2 3.1 block	GLS inhibitor	GLP-1R inv ag	KCNH2 WT inh
Cc1cc(C)c2c(N)c(C(=O)Nc3ncc(C)s3)sc2n1	-27%	247%	9	-11%	1.3µM*	9
O=C1C=C(NCC2CCCO2)C2(CCCCC2)O1 (configuration not stated)	-9%	1%	-79*	-22%	0%	-13
COc1ccc(OC)c(NC(=O)CSC2=Nc3ccccc3C3=NC(CCC(=O)NCc4ccco4)C(=O)N23)c1 (configuration not stated)	x	2%	x	-4%	6%	x
C[C@H](c1ccccc1)N1C[C@H](COCc2ccccc2)Oc2cc(N3CC[C@H](O)C3)ccc2S1(=O)=O	4%	-6%	x	0%	10µM*	x
CC(OC(=O)c1cc(Br)ccc1O)C(=O)Nc1ccc(S(=O)(=O)N2CCCC2)cc1 (configuration not stated)	-23%	u	-91*	2%	u	-3
CCOc1ccc(C(=O)N2CCCCC2CCN2CCOCC2)cc1 (configuration not stated)	x	1%	x	4%	7%	x
C[C@@]12CCC=C[C@H]1[C@H](c1ccc3ccccc3c1/C=C/c1ccccc1)N(Cc1ccccc1)C2=O	0%	2%	2	5%	5%	-16
C=CCOc1ccc(C2N3CC4(CC)CN2CC(CC)(C3)C4=O)cc1 (configuration not stated)	5%	-1%	7	2%	11µM*	9
COc1cccc(/C=N/Nc2nc(Nc3ccc([N+](=O)[O-])cc3)nc(N3CCCC3)n2)c1O	-2%	u	-2	1%	2.8µM*	-1
O=C(Cn1c2c(c(-c3ccccc3)cc1=O)CCCC2)N1CCCCCC1	3%	12%	15	-8%	13µM*	0
Cc1nn2c(=O)cc(COC(=O)c3cccc(NC(=O)c4cccs4)c3)nc2s1	x	-22%	x	6%	u	x
Cc1nc2scc(C)n2c(=O)c1S(=O)(=O)Nc1cccc(C(F)(F)F)c1	x	2%	x	1%	11µM*	x
CCCC(c1nnnn1CC1CCCO1)N1CCN(c2cc(Cl)ccc2C)CC1 (configuration not stated)	20%	-12%	-1	-12%	8.9µM*	-5
CCc1ccccc1NC(=O)CCS(=O)(=O)c1ccc(OC)cc1	-1%	1%	-8	1%	24%	8
O=C(COc1cc(F)ccc1[N+](=O)[O-])N1N=C(c2cccs2)CC1c1ccco1 (configuration not stated)	6%	-16%	6	-2%	u	0
CN1C(=O)/C(=C\c2ccc(N(C)C)cc2)OC1=S	20%	66%	-23	u	40%	-101*
COC(=O)C1C(=O)C2=C(CC1C)NC(C)=C(C(=O)OCc1ccc(OC)cc1)C2c1ccc(C)o1 (configuration not stated)	3%	10%	-7	-4%	-35%	-8
CC1CCCN(C(=O)c2ccc(OC3CCN(CCc4ccccc4)CC3)cc2)C1 (configuration not stated)	3%	u	-6	18%	8.9µM*	24
Cc1ccc2nc(N(CCCN(C)C)C(=O)c3ccc4c(c3)CCCC4)sc2c1	-42%	u	-17	2%	0%	31
Cc1cc(NC(=O)Nc2ccc(Cl)c(Cl)c2)no1	-7%	-13%	-19	0%	u	4
N#C/C(=C/c1ccc(-c2ccc(S(=O)(=O)N3CCOCC3)cc2)o1)C(=O)NC1CC1	20%	-5%	10	-8%	59%	-80*
Cc1nnsc1-c1nc2ccccc2n1C(CCc1ccccc1)c1nc2ccccc2[nH]1 (configuration not stated)	x	-16%	x	x	11µM*	x
O=C(Nc1ccc(N2CCN(C(=O)c3ccccc3)CC2)c(Cl)c1)c1ccco1	-14%	-27%	-15	5%	u	2
O=C(C/C=N\O)Nc1ccc(Oc2ccccc2)cc1	9%	-1%	-3	6%	-11%	7
Cc1ccc2[nH]c(CN3CCN(C)C(CCO)C3)c(C)c2c1 (configuration not stated)	-3%	-8%	24	4%	u	-2
SMILES	GLP-1R agonist	HEK293 tox	KCNH2 3.1 block	GLS inhibitor	GLP-1R inv ag	KCNH2 WT inh
Cc1cc(C)cc(N(CC(=O)NCCc2ccc(Cl)cc2)S(=O)(=O)c2c(C)noc2C)c1	-1%	1%	x	0%	8%	x
CCCCN1CC(=O)N2[C@H](c3ccc(Cl)cc3)[C@@H]3C(=O)N(CC)C(=O)[C@@H]3[C@]2(C)C1=O	3%	10%	-115*	-8%	3%	0
Cc1cc(C)nc(-n2nc(C)cc2NC(=O)CN2CCc3ccccc3C2)n1	10%	5µM*	-13	-7%	u	28
COc1ccc(-c2cc(C)no2)cc1S(=O)(=O)N1CCCN(Cc2ccccc2Cl)C1	8%	-2%	1	-21%	8.9µM*	4
Fc1ccc(CN2CCc3nc(N4CCN(c5ccccc5F)CC4)ncc3C2)c(F)c1	x	0%	x	3%	-1%	x
COc1cc(/C=C2\SC(c3ccc(C)cc3)=NC2=O)cc(OC)c1OC	1%	16%	3	-7%	8%	-10
Cc1cc(C)cc(NC(=O)CN2C(=O)CCc3cc(S(=O)(=O)N4CCCCC4)ccc32)c1	x	4%	x	6%	u	x
Cc1ccccc1C(=O)NC1CCN(CC(=O)Nc2ccccc2)CC1	9%	-2%	-11	10%	2%	8
O=C(NN1CCCC1)NS(=O)(=O)c1ccc(Cl)cc1	0%	x	x	5%	x	x
CCc1ccc(CNC(=O)CN2C(=O)C3CCCCN3c3ccc(C(=O)N4CCCC4)cc32)cc1 (configuration not stated)	x	0%	x	18%	2%	x
COc1ccc([N+](=O)[O-])cc1NC(=S)NC(NC(=O)C(c1ccccc1)c1ccccc1)C(Cl)(Cl)Cl (configuration not stated)	-13%	u	4	0%	2.5µM*	-15
Cc1ccc(NC(=O)CN2C(=O)CSc3ccc(S(=O)(=O)N4CCCCC4)cc32)cc1	-1%	8%	-8	-2%	5µM*	14
Cc1cccc(C)c1NC(=O)N1CCC(C(N)=O)(N2CCCCC2)CC1	x	11%	x	2%	4%	x
CCCS(=O)(=O)c1c(S(=O)(=O)CCC)c2cc(C(C)(C)C)ccn2c1C(=O)c1ccc(C)cc1	0%	4%	x	-8%	-3%	x
